PubChem BioAssay (NCI)
This is part of a sample that, as a whole, favours compounds with a hit. Of some 83,000 tested, about 20% had one in any assay.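 Each cell line was grown in a 96-well plate and treated with one concentration of compound for 48 hours. Values below 10 were considered active.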 Calls of active or inactive are those of the source.

What was measured:
Assay in all cases: NCI-60 one-dose screen, 48 h (100 = growth as untreated, 0 = no growth, -100 = all killed)
Conditions in all cases: 10 µM unless noted
NCI-H23 lung = system: NCI-H23 lung
NCI-H226 lung = system: NCI-H226 lung
NCI-H322M lung = system: NCI-H322M lung
HOP-62 NSCLC = system: HOP-62 NSCLC
NCI-H460 lung = system: NCI-H460 lung
NCI-H522 lung = system: NCI-H522 lung
A549/ATCC NSCLC = system: A549/ATCC NSCLC
786-0 renal = system: 786-0 renal
COLO 205 colon = system: COLO 205 colon
DU-145 prostate = system: DU-145 prostate

Measured: growth

COc1ncc(-c2ccc3nccc(C#CCN4CCN(S(C)(=O)=O)CC4)c3c2)cc1NS(=O)(=O)c1ccc(F)cc1F
active: NCI-H23 lung 6.7% | NCI-H226 lung 9.35% | NCI-H322M lung -11.8% | HOP-62 NSCLC 9.92% | NCI-H460 lung 6.27% | NCI-H522 lung -1.57% | A549/ATCC NSCLC 5.73% | 786-0 renal -8.36% | COLO 205 colon -55.1%
inactive: DU-145 prostate 17.9%

Cc1ccc2c(c1)C(=O)/C(=C/c1ncc([N+](=O)[O-])n1C)O2
inactive: NCI-H226 lung 65.7% | NCI-H322M lung 75.6% | HOP-62 NSCLC 61.2%
active: NCI-H23 lung -2.65% | NCI-H460 lung -38% | NCI-H522 lung -64.1% | A549/ATCC NSCLC 6.86% | 786-0 renal 2.46% | COLO 205 colon -74.8% | DU-145 prostate -25.9%

ClC1=C(Cl)C(=C2C(Cl)=C(Cl)C(Cl)=C2Cl)C(Cl)=C1Cl
inactive: NCI-H23 lung 97.9% | NCI-H226 lung 101% | NCI-H322M lung 97.7% | HOP-62 NSCLC 90.1% | NCI-H460 lung 103% | NCI-H522 lung 79% | A549/ATCC NSCLC 90.2% | 786-0 renal 103% | COLO 205 colon 103% | DU-145 prostate 106%

O=C1CC(C(F)(F)F)=NN1C(=O)c1nn(-c2ccc(Cl)cc2)cc1O
inactive: NCI-H23 lung 101% | NCI-H226 lung 79.8% | NCI-H322M lung 15.6% | HOP-62 NSCLC 70.2% | NCI-H460 lung 71.2% | NCI-H522 lung 89.9% | A549/ATCC NSCLC 91.2% | 786-0 renal 97.7% | COLO 205 colon 125% | DU-145 prostate 83.6%

O=C(CN1CCCCC1)Sc1nnc2sc3ccccc3n12
inactive: NCI-H23 lung 93.1% | NCI-H226 lung 84.9% | NCI-H322M lung 111% | HOP-62 NSCLC 89.9% | NCI-H460 lung 103% | NCI-H522 lung 99.5% | A549/ATCC NSCLC 109% | 786-0 renal 106% | COLO 205 colon 121% | DU-145 prostate 112%

CCN(CC)c1ccc(C(O)C2=CC(=O)c3ccccc3C2=O)cc1 (stereo not given)
inactive: NCI-H226 lung 37.5% | NCI-H322M lung 25.2% | A549/ATCC NSCLC 47.6% | COLO 205 colon 21.6%
active: NCI-H23 lung -2.03% | HOP-62 NSCLC -12.7% | NCI-H460 lung 7.97% | NCI-H522 lung -62.2% | 786-0 renal 3.34% | DU-145 prostate 3.92%

O=C(Nc1ccc(Cl)cc1)Nc1ccc(Nc2nncc3ccccc23)cc1
active: NCI-H460 lung 9.89%
inactive: NCI-H23 lung 12.5% | NCI-H226 lung 33.3% | NCI-H322M lung 64.3% | HOP-62 NSCLC 38.7% | NCI-H522 lung 11.9% | A549/ATCC NSCLC 20.1% | 786-0 renal 50.4% | COLO 205 colon 18.6% | DU-145 prostate 33.7%

Cc1cc(C)n2nc(SCC(=O)Nc3sc4c(c3C(N)=O)CCC4)nc2n1
inactive: NCI-H23 lung 101% | NCI-H226 lung 87.1% | NCI-H322M lung 99.7% | HOP-62 NSCLC 93.7% | NCI-H460 lung 116% | NCI-H522 lung 94% | A549/ATCC NSCLC 146% | 786-0 renal 96.4% | COLO 205 colon 118% | DU-145 prostate 101%

O=C(N1CCC(CN=c2cc3n(-c4ccc(Cl)cc4)c4ccccc4nc-3cc2Nc2ccc(Cl)cc2)CC1)N1CC1
active: NCI-H23 lung -58.2% | NCI-H322M lung -54.3% | HOP-62 NSCLC -85.2% | NCI-H460 lung -71.5% | NCI-H522 lung -76.7% | A549/ATCC NSCLC -89.4% | 786-0 renal -93.2% | COLO 205 colon -59% | DU-145 prostate -95.3%
inactive: NCI-H226 lung 37.2%

CN(C)c1nc(-c2ccco2)n2nc(-c3ccco3)cc2n1
inactive: NCI-H23 lung 87.9% | NCI-H226 lung 87.1% | NCI-H322M lung 94% | HOP-62 NSCLC 90.6% | NCI-H460 lung 95.5% | NCI-H522 lung 94.8% | A549/ATCC NSCLC 92.9% | 786-0 renal 97.2% | COLO 205 colon 116% | DU-145 prostate 121%

COc1cc(/C=C/C(=O)Nc2cccnc2Nc2cc(OC)c(OC)c(OC)c2)cc(OC)c1OC
inactive: NCI-H23 lung 93% | NCI-H226 lung 93.1% | NCI-H322M lung 115% | HOP-62 NSCLC 106% | NCI-H460 lung 95.4% | NCI-H522 lung 87.6% | A549/ATCC NSCLC 85.4% | 786-0 renal 86.3% | COLO 205 colon 113% | DU-145 prostate 105%

COc1ccc2nc(-c3ccc(-n4cncc4-c4ccc(OC)c(N)c4)cc3)sc2c1
inactive: NCI-H23 lung 108% | NCI-H226 lung 108% | NCI-H322M lung 95.3% | HOP-62 NSCLC 116% | NCI-H460 lung 100% | NCI-H522 lung 82% | A549/ATCC NSCLC 93.5% | 786-0 renal 111% | COLO 205 colon 105% | DU-145 prostate 119%
